Results taken from ChEMBL document CHEMBL3988442, “University of Dundee, Small-Polar-MMV Screening Library” (2021).
Out of some 48,000 compounds screened, about 13,000 (27%) showed an effect of 50% or more. The list shows a part of the results.

test system: Wolbachia pipientis; assay: Anti-Wolbachia Cell-Based Screen; type: functional; design: scale not given: in the data most compounds retested in dose-response had high values; conditions: 5 µM

Row | SMILES | Percent Effect
1 | O=C(CCc1cc(O)no1)N1CCCC(COc2ccccc2F)C1 (centres undefined) | -3.381%
2 | O=C(NCCNc1ncccn1)NCCSC(F)(F)F | -9.16%
3 | Cc1ccc2c(c1)c(CNC(C)Cn1ccnc1)nn2C (centres undefined) | 4.186%
4 | CC(C)(C)NC[C@@H]1CCC[C@@H]2CN(Cc3csnn3)C[C@@H]21.O=C(O)C(F)(F)F.O=C(O)C(F)(F)F | 1.989%
5 | CCC(CC)c1cc(CNC(=O)N2CCOCC2CC)on1 (centres undefined) | 8.113%
6 | Fc1ccc2[nH]c(C3CCCN3CCc3ccccn3)nc2c1 (centres undefined) | 17.03%
7 | CCOCCCNC(=O)C1(C)CCC(=O)N1c1ccccc1F (centres undefined) | 110.1%
8 | CN(C(=O)c1ccccn1)c1nc2c(s1)CCc1c-2cnn1C | -10.1%
9 | CCS(=O)(=O)CCN1CCCC1c1noc(C2CC2)n1 (centres undefined) | -6.058%
10 | Cc1ccccc1[C@@H]1CN(Cc2c(C)noc2C)C[C@H]1C(=O)O | -12.73%
11 | COCCOC[C@]1(CNCc2ccc(OC)cc2)C[C@@H](O)[C@@H](O)C1.Cl | 6.755%
12 | CC1CCCN1Cc1cccc(C(=O)Nc2ccc3c(c2)CCC3=O)c1 (centres undefined) | 51.3%
13 | N#CCc1ccc(OCC(=O)N2CCCC(n3cccn3)C2)cc1 (centres undefined) | -0.2298%
14 | CN(C)Cc1nn(C)c2c1CCN(C(=O)c1cnccn1)C2.O=C(O)C(F)(F)F | -5.117%
15 | O=C(NCCN1CCOCC1)NCc1cccnc1-n1cccn1 | -2.618%
16 | CCN(CC(=O)N(C)C)C(=O)c1cc(-c2cccc(Cl)c2)no1 | -0.1751%
17 | C[C@H](O)CNc1cc(-c2cn[nH]c2)ncn1 | 139.4%
18 | COc1ccc(NC(=O)CSc2nncn2-n2cccc2)c(OC)c1 | 89.78%
19 | Cc1ncsc1C(=O)OCCN1CCCCCC1=O | 115.8%
20 | Cc1ccc2nc(C3CCCN(Cc4ccccc4)C3)nc(O)c2c1 (centres undefined) | 104.3%
21 | CCCn1ncc(C2CC(=O)NCc3nc4cc(C)ccn4c32)c1C (centres undefined) | 7.732%
22 | CCn1cc(-c2nn3c(C(C)C)nnc3s2)c(C)n1 | 106.3%
23 | NC(=O)CC1CCN(c2cncc(OCc3ccccc3)n2)CC1 | 92.73%
24 | CC(NC(=O)NCCCn1cccn1)c1ccc2c(c1)NC(=O)CO2 (centres undefined) | -10.21%
25 | Cc1cc(C(F)(F)F)nc(C2CCCN2S(C)(=O)=O)n1 (centres undefined) | 108.4%

Row | SMILES | Percent Effect
26 | O=C(NCc1nnc2n1CCCC2)N1CCc2ccccc2C1 | 5.135%
27 | Cc1nc(Oc2ccccc2F)sc1C(=O)O | 91.89%
28 | O=C(C1CC(F)(F)C1)N1C[C@@H]2CN(Cc3ccsc3)CCO[C@@H]2C1.O=C(O)C(F)(F)F | 8.794%
29 | CCN(Cc1ccccn1)Cc1cc(Cl)ccc1OC | -5.315%
30 | O=S(=O)(c1cc2ccccc2o1)N1CCCC1 | -2.177%
31 | Cc1cc(C)n(CC2CCCN2C(=O)CCCc2ccccn2)n1 (centres undefined) | -3.027%
32 | CSC(C)(C)CNC(=O)NC1CCSCC1 | -7.35%
33 | CN1CC2(CCN(C(=O)Cn3ncc4ccccc4c3=O)CC2)OC1=O | 95.4%
34 | O=C(O)C(F)(F)F.O=C(c1ccco1)N1CCOCC2(C1)CN(c1cccnc1)C(=O)CO2 (centres undefined) | 102.4%
35 | O=C(O)C(F)(F)F.O=C(O)C(F)(F)F.O=C(c1cccnc1)N1CCn2nnc(COc3cccnc3)c2C1 | -17.53%
36 | CC1=N[C@@]2(CC[C@@H]3CN(Cc4ccccc4F)C[C@@H]32)C(=O)N1CC1CC1.O=C(O)C(F)(F)F | -0.009519%
37 | Cc1ncc(CN(C)C(=O)Nc2cccc(N3CCNC3=O)c2)s1 | -6.99%
38 | CCCC1c2cccn2CCN1C(=O)c1cc(CC)no1 (centres undefined) | 123.5%
39 | O=C1N(c2ccccc2)C[C@H]2CN(C3CCC3)CCN12 | -7.27%
40 | CCCOc1ccc(C(=O)N[C@@H]2CCNC[C@H]2O)cc1Cl | 4.821%
41 | CNS(=O)(=O)c1ccc(CN2CCN(Cc3ncccc3C)CC2)cc1 | 2.71%
42 | CC(=O)N1CCC(N2CC[C@H](c3nc4cc(C)ccc4o3)C2)CC1 | -0.1678%
43 | CS(=O)(=O)N1CCC(NC(=O)COc2cccc(Cl)c2)CC1 | 141.5%
44 | Cn1cc(C(=O)NC2CCN(C(=O)NCCSC(F)(F)F)CC2)cn1 | 19.88%
45 | Cc1nnc(NCc2ccccc2Cl)c(C#N)c1C | 4.284%
46 | CCOC(=O)CSc1ccc(-c2nc(C)no2)cn1 | -12.26%
47 | O=C(NCc1ccccn1)c1cc2n(n1)CCNC2 | 99.68%
48 | Cn1c(CN2CCCCC2)nnc1C1CCN(c2nccc(N)n2)CC1 | -10.02%
49 | CN1C(=O)[C@H]2CC[C@@H]1CN(c1ncnc3ccsc13)C2 | 78.97%
50 | CC(C)(C)N1CC(c2ncc(-c3ccc4c(c3)OCCO4)[nH]2)CC1=O (centres undefined) | -4.995%

Row | SMILES | Percent Effect
51 | COc1cc(N2CCC3(CCCN(C(=O)c4cccnc4)C3)C2)ncn1.O=C(O)C(F)(F)F (centres undefined) | -28.04%
52 | CC(C)c1noc(C(C)S(=O)(=O)Cc2nc(C3CC3)no2)n1 (centres undefined) | 8.57%
53 | CS(=O)(=O)c1nccn1CCOc1ccccc1F | 21.64%
54 | O=C(NC[C@H]1OC[C@@H](NC2CCC(F)(F)CC2)[C@@H]1O)C1CCCC1 | 8.921%
55 | Cc1ccc(Cl)cc1N1CCC(CNC(=O)CCn2ccnn2)C1 (centres undefined) | 3.758%
56 | Cc1cnc(N2C[C@@H]3CCN(CC(=O)N(C)C)C(=O)[C@H]3C2)nc1.O=C(O)C(F)(F)F | -29.89%
57 | CCS(=O)(=O)N1C[C@@H](C(=O)NC(C)C)[C@@]2(Cc3ccccc3C(=O)N2)C1 | 141.4%
58 | CCN(CC)CCn1ccnc1-c1cccc(C#N)c1 | 11.68%
59 | CCC(CO)N(Cc1ccccn1)C(=O)c1ccc(CSC)o1 (centres undefined) | 18.24%
60 | CNc1nc(N2CCN(C3CCCCC3)C(CCO)C2)nc2c1CCC2 (centres undefined) | 13.4%
61 | Cc1ccc(N2CCc3c(CN(C)Cc4ccco4)cncc3C2)nn1.Cl.Cl | 99%
62 | CCc1noc(CN2CCN(C(=O)c3ccccn3)CC2)n1 | -5.851%
63 | CCC(=O)N1CCCC(c2cc(Nc3ncccn3)nc(C)n2)C1 (centres undefined) | -9.589%
64 | c1ccc(-c2noc(CN3CCc4cncnc4C3)n2)nc1 | 12.32%
65 | N#Cc1cc(N2CCC(CS(N)(=O)=O)CC2)nc2ccccc12 | -7.143%
66 | Cn1c(N)nnc1SC1CCCN(c2ccccc2F)C1=O (centres undefined) | -7.514%
67 | CC(C)NC(=O)CN(C)C(=O)c1c(Cl)c2ccccc2n1C | 7.479%
68 | CCn1c(CN2CCCC2)nnc1C1CCN(S(=O)(=O)CC)CC1 | 6.34%
69 | CC(C)(C)NC(=O)CN1CCCN(c2ccc(C#N)cn2)CC1 | 24.81%
70 | Cc1ccc(C(=O)N2CCSCC2)cc1NC(C)C | -20.08%
71 | COc1cc(C(=O)N2CC[C@@H](NC(=O)c3ccccn3)[C@H](O)C2)ccn1 | -8.714%
72 | O=C(NCc1ccco1)[C@@]12CCO[C@@H]1CCN(c1ncccn1)C2.O=C(O)C(F)(F)F | -9.525%
73 | CNC(=O)C1CCN(C(=O)CCn2cccn2)CC1 | -8.925%
74 | CC(C)CCN(C(=O)c1cccc(NC(N)=O)c1)C1CC1 | -12.61%
75 | CC(=O)N1CCC(C)(c2cc(C(=O)NCC3CC3)nc(C)n2)CC1 | 107.8%

Row | SMILES | Percent Effect
76 | CCN(CC(=O)NC(C)C)S(=O)(=O)N1CCCCCC1 | 9.147%
77 | Cc1nc(N(C)C)nc(C)c1NS(=O)(=O)c1ccc(OC(F)(F)F)cc1 | 120.1%
78 | CN(CCN1CCCC1=O)CC(c1cccs1)N1CCOCC1 (centres undefined) | -4.192%
79 | Cc1ncc(CN(C)C(=O)c2ccc(N3CCOCC3)c(F)c2)s1 | 3.379%
80 | Cc1ccc(N2CCCC(NCC(=O)NC3CCOCC3)C2)nn1 (centres undefined) | 0.2085%
81 | Cc1ccc(N2CC[C@H]3CN(C(=O)c4ccn(C)n4)C[C@H]3C2)nn1.O=C(O)C(F)(F)F | -19.75%
82 | CCOc1cc(=O)n2c(c1C(=O)OCc1ccc(F)cc1)CCCC2 | 95.56%
83 | Cn1ccc(C(=O)NCc2ccccc2CN2CCCCC2)cc1=O | 100.5%
84 | Cc1n[nH]c(C)c1NC(=O)CCc1cccc(C2CCCN(C)C2)n1 (centres undefined) | 122.5%
85 | CC1(C)CNC(=O)c2nc(CCN3CCCCC3CO)[nH]c2C1 (centres undefined) | -22.93%
86 | O=C(Cc1cccs1)N1CCOCC1CO (centres undefined) | -3.953%
87 | CC1c2ncc(COc3cccnc3)n2CCN1C(=O)Cc1ccco1.O=C(O)C(F)(F)F (centres undefined) | 6.97%
88 | COC(=O)C(NC(=O)CCOC(C)C)c1cc(F)ccc1F (centres undefined) | 85.02%
89 | CN(C)C(=O)CN(C)C(=O)c1cnc(Cc2ccc(F)cc2)s1 | -0.8881%
90 | CCOC(=O)N1CCN(CC(=O)Nc2nnc(CC)s2)CC1 | -11.16%
91 | COC(=O)C1Cc2nc[nH]c2CN1Cc1ccc(Sc2ncccn2)o1 (centres undefined) | 2.291%
92 | COc1ccnc(N2CCN(C(=O)c3csc(C4CC4)n3)CC2)n1 | 22.41%
93 | COc1ccccc1OC1CN(C(=O)C(c2ccc(F)cc2)N(C)C)C1 (centres undefined) | -23.44%
94 | CC(=O)Nc1nc(CN2CCCC2c2cnn(C)c2)cs1 (centres undefined) | -2.623%
95 | Cc1nnc2n1CCN(Cc1csc(-c3ccc(F)cc3)n1)C2 | -7.701%
96 | CN(C)Cc1cnc(C2CCN(C(=O)c3cccc(Cl)c3)C2)[nH]1 (centres undefined) | 128.9%
97 | CC(C)C(=O)NCCNc1nccc(-c2cc(C(=O)O)ccn2)n1 | -18.63%
98 | CCCn1nccc1-c1cnc(CC2CCN(C(C)=O)C2)cn1 (centres undefined) | 102.9%
99 | CCN1CC2(CCN(C(=O)C(C)Oc3ccc(F)cc3F)CC2)OC1=O (centres undefined) | -0.4228%
